According to PubChem BioAssay (NCATS):
Inconclusive results are not listed. The source made the active and inactive calls. Calls come from the whole dose curve; as a rule, active = well fitted inhibition curve with a large enough effect; inconclusive = small, poorly fitted or top-dose-only effect; inactive = no such curve, though single readings can be large or run the other way.
Potency is the fitted concentration of half-maximal effect.

Assay: qHTS assay for measurement of the activity of small molecule inhibitors on Zika virus induced Caspase-3 activity in human iPSC derived neural progenitor cells (hNPCs) (AID 1224857); note: nearly all actives have a fitted effect of over 65% in size; for activity change, negative = inhibition: % of control where 0% means no effect
Conditions: hNPCs ZIKV-induced caspase-3/7, Caspase-Glo luminescence, 6 h; series mostly up to 45.7 µM; activity change, negative = inhibition: at the top concentration
Summary of the method: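 Zika virus (2 FFU/cell) infection of human iPSC-derived NPCs, 6 h, following 1 h compound preincubation. Read-out: Caspase-Glo 3/7 luminescence.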
With `Fc1ccc2[nH]c(CN3CCN(c4ccccn4)CC3)cc2c1` the “activity change, negative = inhibition” value was -12.5% (inactive). With `COCCOc1cc2ncnc(Cl)c2cc1OCCOC` the “activity change, negative = inhibition” value was -5% (inactive). With `CCNC(=O)[C@H]1O[C@@H](n2cnc3c(N)nc(NCCc4ccc(CCC(=O)O)cc4)nc32)[C@H](O)C1O` (stereo partly drawn) the “activity change, negative = inhibition” value was 2.68% (inactive). For `CN[C@H](CC(C)C)C(=O)N[C@H]1C(=O)N[C@@H](CC(N)=O)C(=O)N[C@H]2C(=O)N[C@H]3C(=O)N[C@H](C(=O)N[C@H](C(=O)O)c4cc(O)cc(O)c4-c4cc3ccc4O)[C@H](O)c3ccc(c(Cl)c3)Oc3cc2cc(c3O[C@@H]2O[C@H](CO)[C@@H](O)[C@H](O)[C@H]2O[C@H]2C[C@](C)(N)[C@H](O)[C@H](C)O2)Oc2ccc(cc2Cl)[C@H]1O`, the “activity change, negative = inhibition” value was -2.38% (inactive). With `Nc1nc(OCC2CCCCC2)c2[nH]cnc2n1` the “activity change, negative = inhibition” value was -0.371% (inactive). In the case of `COc1ccc(Br)cc1S(=O)(=O)NC(=O)/C=C/c1ccccc1Cc1ccc2ccccc2c1`, the “activity change, negative = inhibition” value is reported as -18.5% (inactive). In the case of `O=C1NC(=O)c2c1c(-c1ccccc1)cc1[nH]c3ccc(O)cc3c21`, the “activity change, negative = inhibition” value is reported as 82.8% (inactive). For `C=C[C@H]1CN2CC[C@@H]1C[C@H]2[C@H](O)c1ccnc2ccc(OC)cc12`, the “activity change, negative = inhibition” value was -3.99% (inactive). In the case of `OCC1O[C@H]([S-])C(O)[C@@H](O)[C@@H]1O.[Au+]` (stereo partly drawn), the “activity change, negative = inhibition” value is reported as 4.18% (inactive). For `CC(C)c1cccc(C(C)C)c1N1C(=O)c2ccc(O)cc2C1=O`, the “activity change, negative = inhibition” value was 14.4% (inactive). For `Cc1cn([C@H]2CC(N=[N+]=[N-])[C@@H](CO)O2)c(=O)[nH]c1=O` (stereo partly drawn), the “activity change, negative = inhibition” value was -4.27% (inactive). In the case of `COc1ccccc1CN[C@@H]1CCCN[C@@H]1c1ccccc1`, the “activity change, negative = inhibition” value is reported as 11.7% (inactive). For `Nc1ccn([C@H]2O[C@H](CO)[C@@H](O)C2(F)F)c(=O)n1`, the “activity change, negative = inhibition” value was 20.2% (inactive). With `COc1ccc(/C=C2\COc3ccc(C)cc3C2=O)cc1O` the “activity change, negative = inhibition” value was 22.2% (inactive). In the case of `CCC(CO)Nc1nc(NCc2ccccc2)c2ncn(C(C)C)c2n1` (stereo not drawn), the “activity change, negative = inhibition” value is reported as 37.4% (inactive). With `COc1ccc(/C=C/c2nc(NCCCN(C)C)c3ccccc3n2)cc1` the “activity change, negative = inhibition” value was 24.8% (inactive). With `Nc1ncnc2c1ncn2[C@@H]1O[C@H](CO)C(O)[C@H]1O` (stereo partly drawn) the “activity change, negative = inhibition” value was 4.82% (inactive). With `C/C(=N\O)c1ccc(OCC(=O)N2CCCCC2)cc1` the Potency was 15.8 µM (active). For `N=c1ccn2c(n1)O[C@H]1C(O)[C@@H](CO)O[C@H]12` (stereo partly drawn), the “activity change, negative = inhibition” value was 24.2% (inactive). In the case of `Nc1nc2ccc([N+](=O)[O-])cc2s1`, the Potency is reported as 10 µM (active). In the case of `O=C(Nc1ccc2c(c1)CCN(Cc1ncn[nH]1)C2)c1ccccc1-c1ccc(C(F)(F)F)cc1`, the “activity change, negative = inhibition” value is reported as 19.5% (inactive). For `Cc1ccc2c(n1)Oc1ccc(C(C)C(=O)OCC(=O)N(C)C)cc1C2` (stereo not drawn), the Potency was 14.1 µM (active). With `Cc1c(N)c(=O)n(-c2ccccc2)n1C` the “activity change, negative = inhibition” value was -9.65% (inactive). For `Nc1nc(Cl)nc2c1ncn2[C@@H]1O[C@H](CO)C(O)[C@H]1O` (stereo partly drawn), the “activity change, negative = inhibition” value was 22.2% (inactive). For `Cn1c(=O)c(-c2c(Cl)cccc2Cl)cc2cnc(Nc3ccc(N4CCOCC4)cc3)nc21`, the “activity change, negative = inhibition” value was -0.197% (inactive). For `CC[C@H]1OC(=O)[C@H](C)C(O[C@H]2C[C@@](C)(OC)[C@@H](O)[C@H](C)O2)[C@H](C)[C@@H](OC2O[C@H](C)C[C@H](N(C)C)[C@H]2O)[C@](C)(O)C[C@@H](C)CN(C)[C@H](C)[C@@H](O)[C@]1(C)O` (stereo partly drawn), the “activity change, negative = inhibition” value was -1.92% (inactive). In the case of `CN(CCCOc1ccc(Cc2ccccc2)cc1)CCC(=O)O`, the “activity change, negative = inhibition” value is reported as 18% (inactive). With `O=C1NC(O)=NC1(c1ccccc1)c1ccccc1` the “activity change, negative = inhibition” value was -36.4% (inactive). In the case of `C=C/C(C)=C/[C@@]1(C)SC(=O)C(C)=C1O`, the “activity change, negative = inhibition” value is reported as 11.9% (inactive). For `c1ccc(CCNc2nc(-c3ccccc3)cs2)cc1`, the “activity change, negative = inhibition” value was -185% (inactive). In the case of `Nc1nc2c(ncn2[C@@H]2O[C@H](CO)[C@@H](O)[C@@H]2O)c(=O)[nH]1`, the “activity change, negative = inhibition” value is reported as -17% (inactive). For `COCCOc1cc2nc[nH]c(=O)c2cc1OCCOC`, the “activity change, negative = inhibition” value was 17.9% (inactive). With `O=C(CCc1ccncc1)NNC(=O)N1Cc2ccccc2Oc2ccc(Cl)cc21` the “activity change, negative = inhibition” value was 12.9% (inactive). In the case of `CO[C@H]1O[C@@H]2O[C@]3(C)CC[C@@H]4[C@@H](C)CC[C@H]([C@H]1C)[C@]24OO3`, the “activity change, negative = inhibition” value is reported as -10% (inactive). In the case of `C[C@H](Cc1ccccc1)Nc1ncnc2c1ncn2[C@@H]1O[C@H](CO)C(O)[C@H]1O` (stereo partly drawn), the “activity change, negative = inhibition” value is reported as 1.31% (inactive). With `COC(=O)C1=C(C)NC(C)=C(C(=O)OC)C1c1cccc(NC(=O)NCCCN2CCC(c3cccc(OC)c3)CC2)c1` the “activity change, negative = inhibition” value was -6.34% (inactive). In the case of `CC1(C)S[C@@H]2[C@H](NC(=O)[C@H](N)c3ccccc3)C(=O)N2[C@H]1C(=O)O`, the “activity change, negative = inhibition” value is reported as -10.1% (inactive). For `CNC(=O)[C@H]1O[C@@H](n2cnc3c(NCc4ccc(N)cc4)ncnc32)[C@H](O)C1O` (stereo partly drawn), the “activity change, negative = inhibition” value was -7.82% (inactive).
